Where a name gives a salt, the structure may show the parent alone.

This experiment has as its system Saccharomyces cerevisiae BY4741 SeMeCo community. In words: z-score of subpopulation abundance vs DMSO median, subpopulation auxotrophic for HU; higher = larger share of this subpopulation than in DMSO controls. As to conditions: 10 µM; 24 h; SM minimal medium; subpopulation (auxotrophy): HU. The protocol: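 Fluorescent four-plasmid SeMeCo (self-establishing metabolically cooperating S. cerevisiae BY4741 community; plasmids pH-mRuby2, pL-mWasabi, pU-eCFP, pM-TagRFP657) was grown 24 h in minimal SM medium with each Selleck FDA-approved drug at 10 µM in 384-well plates. Cells were fixed and imaged by high-content confocal microscopy. For each auxotrophic subpopulation (and the prototroph), a z-score gives the deviation from the DMSO vehicle-control population median.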
For the molecule `NC[C@@H]1O[C@H](O[C@H]2[C@@H](O)[C@H](O[C@@H]3[C@@H](O)[C@H](N)C[C@H](N)[C@H]3O[C@H]3O[C@H](CN)[C@@H](O)[C@H](O)[C@H]3N)O[C@@H]2CO)[C@H](N)[C@@H](O)[C@@H]1O` [Neomycin sulfate], the “z-score of subpopulation abundance” value was -0.31.
Then `Cn1c(=O)c2[nH]cnc2n(C)c1=O` [Aminophylline], with -0.5.
In the case of `CCN1CCN(C(=O)N[C@@H](C(=O)N[C@@H]2C(=O)N3[C@@H]2SC(C)(C)[C@@H]3C(=O)O)c2ccccc2)C(=O)C1=O` [Piperacillin Sodium], the “z-score of subpopulation abundance” value is -0.25.
In the case of `CO[C@H]1C[C@@H]2CC[C@@H](C)[C@@](O)(O2)C(=O)C(=O)N2CCCC[C@H]2C(=O)O[C@H]([C@H](C)C[C@@H]2CC[C@H](n3cnnn3)[C@H](OC)C2)CC(=O)[C@H](C)/C=C(\C)[C@@H](O)[C@@H](OC)C(=O)[C@H](C)C[C@H](C)/C=C/C=C/C=C/1C` [Zotarolimus(ABT-578)], the “z-score of subpopulation abundance” value was determined as 23.5.
As to `C=C[C@]1(C)C[C@@H](OC(=O)CS[C@@H]2C[C@H]3CC[C@@H](C2)N3C)[C@]2(C)[C@H](C)CC[C@]3(CCC(=O)[C@H]32)[C@@H](C)[C@@H]1O` [Retapamulin], the “z-score of subpopulation abundance” value was 0.72.
Then `CNCCCC1c2ccccc2C=Cc2ccccc21` [Protriptyline hydrochloride], with 0.37.
Then `CN(C)[C@@H]1C(=O)C(C(N)=O)=C(O)[C@@]2(O)C(=O)C3=C(O)c4c(O)ccc(Cl)c4[C@@H](O)[C@H]3C[C@@H]12` [Demeclocycline HCl], with -0.34.
Then `Cc1c(S(=O)(=O)O)oc2c1C(=O)C(=O)c1c-2ccc2c1CCCC2(C)C` [Tanshinone IIA sulfonate (sodium)], with -2.62.
Regarding `CC[C@H]1OC(=O)C[C@@H](O)[C@H](C)[C@@H](O[C@@H]2O[C@H](C)[C@@H](O[C@H]3C[C@@](C)(O)[C@@H](O)[C@H](C)O3)[C@H](N(C)C)[C@H]2O)[C@@H](CC=O)C[C@@H](C)C(=O)/C=C/C(C)=C/[C@@H]1CO[C@@H]1O[C@H](C)[C@@H](O)[C@@H](OC)[C@H]1OC` [Tylosin], the “z-score of subpopulation abundance” value was found to be 0.26.
To `Oc1c(Br)cc(Br)c2cccnc12` [Broxyquinoline] belongs 16.9.
In the case of `Nc1cc(C(Cl)=C(Cl)Cl)c(S(N)(=O)=O)cc1S(N)(=O)=O` [Clorsulon], the “z-score of subpopulation abundance” value stood at 0.32.
Then `CO/N=C(\C(=O)N[C@@H]1C(=O)N2C(C(=O)O)=C(CSC(=O)c3ccco3)CS[C@H]12)c1csc(N)n1` [Ceftiofur], with 0.47; and `CC(c1cc2ccccc2s1)N(O)C(N)=O` (stereo not given) [Zileuton], with -0.39; and `C=C1CCN([C@H](C)[C@](O)(Cn2cncn2)c2ccc(F)cc2F)CC1` [Efinaconazole], with 2.02.
Then `O=C(N[C@H](CO)[C@H](O)c1ccc([N+](=O)[O-])cc1)C(Cl)Cl` [Chloramphenicol], with 0.66; and `OCc1ccc(Cl)cc1Cl` [2,4-dichlorobenzyl alcohol], with -0.65.
Consider `CCN[C@@H]1C[C@H](N)[C@@H](O[C@H]2OC(CN)=CC[C@H]2N)[C@H](O)[C@H]1O[C@H]1OC[C@](C)(O)[C@H](NC)[C@H]1O` [Netilmicin Sulfate], for which the “z-score of subpopulation abundance” value worked out at 0.01.
For `C[C@]12CC[C@@H]3c4ccc(OS(=O)(=O)O)cc4CC[C@H]3[C@@H]1CCC2=O` [Estropipate], the “z-score of subpopulation abundance” value is -0.17.
Take `Oc1c(Cl)cc(Cl)c2cccnc12` [Chloroxine]: the “z-score of subpopulation abundance” value turned out to be 12.7.
Consider `CC1=C(CC(=O)O)c2cc(F)ccc2/C1=C\c1ccc([S+](C)[O-])cc1` (stereo not given) [Sulindac], for which the “z-score of subpopulation abundance” value is -0.74.
In the case of `COC(=O)C1=C(C)NC(C)=C(C(=O)OCCN(C)Cc2ccccc2)C1c1cccc([N+](=O)[O-])c1` (stereo not given) [Nicardipine HCl], the “z-score of subpopulation abundance” value was 0.
To `O=C(Nc1cccc(C2=NCCN2)c1)Nc1cccc(C2=NCCN2)c1` [Imidocarb dipropionate] belongs 0.05.
Then `C=CC(C)(O)CCC=C(C)C` (stereo not given) [Linalool], with 0.69; and `CN1C2CCCC1CC(NC(=O)c1nn(C)c3ccccc13)C2` (stereo not given) [Granisetron], with -0.71.
With `COc1cccc2c1C(=O)c1c(O)c3c(c(O)c1C2=O)C[C@@](O)(C(=O)CO)C[C@@H]3O[C@H]1C[C@H](N)[C@H](O[C@@H]2CCCCO2)[C@H](C)O1` [Pirarubicin], the “z-score of subpopulation abundance” value was determined as 4.
To `CC1=C[C@H]2C(=O)O[C@H]3C[C@@H](C/C=C(\C)C[C@@H](C)/C=C/C=C4\CO[C@H](/C1=N\O)[C@@]42O)O[C@@]1(CC[C@H](C)[C@@H](C)O1)C3.CC[C@H]1O[C@]2(CC[C@@H]1C)C[C@@H]1C[C@@H](C/C=C(\C)C[C@@H](C)/C=C/C=C3\CO[C@@H]4/C(=N\O)C(C)=C[C@@H](C(=O)O1)[C@]34O)O2` [Milbemycin Oxime] belongs 0.42.
Then `Cc1cc(CC(C)CC(C)(C)C)n(O)c(=O)c1` (stereo not given) [Piroctone Olamine], with 31.8.
On to `CCCC1CC(C(=O)NC(C(C)Cl)C2OC(SC)C(O)C(O)C2O)N(C)C1` (stereo not given) [Clindamycin alcoholate], for which the “z-score of subpopulation abundance” value is -0.93.
Then `N[C@@H]1CN(c2c(F)cc3c(=O)c(C(=O)O)cn([C@@H]4C[C@@H]4F)c3c2Cl)CC12CC2` [Sitafloxacin Hydrate], with 1.54; and `CC(NCCC(c1ccccc1)c1ccccc1)c1ccccc1` (stereo not given) [Fendiline hydrochloride], with -0.97.
For `CC[C@H]1OC(=O)[C@H](C)[C@@H](O[C@H]2C[C@@](C)(OC)[C@@H](O)[C@H](C)O2)[C@H](C)[C@@H](O[C@@H]2O[C@H](C)C[C@H](N(C)C)[C@H]2O)[C@](C)(O)C[C@@H](C)CN(C)[C@H](C)[C@@H](O)[C@]1(C)O` [Azithromycin Dihydrate], the “z-score of subpopulation abundance” value was -0.53.
As for `CO/N=C(\C(=O)N[C@@H]1C(=O)N2C(C(=O)O)=C(CSc3nc(C)c(CC(=O)O)s3)CS[C@H]12)c1csc(N)n1` [Cefodizime Sodium], the “z-score of subpopulation abundance” value came to 0.66.
As for `CCCCCOc1ccc(-c2ccc(-c3ccc(C(=O)N[C@H]4C[C@@H](O)[C@@H](O)NC(=O)[C@@H]5[C@@H](O)[C@@H](C)CN5C(=O)[C@H]([C@@H](C)O)NC(=O)[C@H]([C@H](O)[C@@H](O)c5ccc(O)cc5)NC(=O)[C@@H]5C[C@@H](O)CN5C(=O)[C@H]([C@@H](C)O)NC4=O)cc3)cc2)cc1`, the “z-score of subpopulation abundance” value came out at 17.2.
Take `O=C1C(N(CO)C(=O)NCO)N(CO)C(=O)N1CO` (stereo not given) [Diazolidinyl urea]: the “z-score of subpopulation abundance” value was -0.75.
For `CCC(C)n1ncn(-c2ccc(N3CCN(c4ccc(OCC5COC(Cn6cncn6)(c6ccc(Cl)cc6Cl)O5)cc4)CC3)cc2)c1=O` (stereo not given) [Itraconazole], the “z-score of subpopulation abundance” value was determined as 7.89.
With `C[C@@H]1C/C=C/C=C/C=C/C=C/[C@H](O[C@@H]2O[C@H](C)[C@@H](O)[C@H](N)[C@@H]2O)C[C@@H]2O[C@](O)(C[C@@H](O)C[C@H]3O[C@@H]3/C=C/C(=O)O1)C[C@H](O)[C@H]2C(=O)O` [Natamycin], the “z-score of subpopulation abundance” value was 33.6.
On to `CC1(C)S[C@@H]2[C@H](NC(=O)Cc3ccccc3)C(=O)N2[C@H]1C(=O)O` [Benzylpenicillin potassium], for which the “z-score of subpopulation abundance” value is -0.05.
For the molecule `COc1cc(C(C)=O)ccc1OCCCN1CCC(c2noc3cc(F)ccc23)CC1` [Iloperidone], the “z-score of subpopulation abundance” value is -0.38.
Consider `O=C(O[C@@H]1C[C@@H]2C[C@H]3C[C@H](C1)N2CC3=O)c1c[nH]c2ccccc12` [Dolasetron Mesylate], for which the “z-score of subpopulation abundance” value was 0.7.
Regarding `Cc1cccc(C)c1NC(=O)C1CCCCN1C` (stereo not given) [Mepivacaine], the “z-score of subpopulation abundance” value was -0.53.
